# Laboratory results published in PubChem BioAssay (NCI).
# This is part of a sample that, as a whole, favours compounds with a hit. Of some 83,000 tested, about 20% had one in any assay.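 Compound tested at a single concentration for 48 hours in 96-well plates; a percent growth value below 10 was scored as active.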 Unmarked numbers belong to inactive results. Calls of active or inactive are those of the source.
# Tested on: HL-60(TB) leukemia
# Experiment: NCI-60 one-dose screen, 48 h (100 = growth as untreated, 0 = no growth, -100 = all killed)
# Conditions: 10 µM unless noted
row,SMILES,growth
1,c1ccc(N(c2ccccc2)c2ccccc2)cc1,94.2%
2,O=[N+]([O-])c1cccc(N=NNc2cccc([N+](=O)[O-])c2)c1,79.9%
3,O=[N+]([O-])c1ccc(-c2nc(-c3ccccc3)c(-c3ccccc3)n2-c2ccccc2)cc1,-16.4% (active)
4,[N-]=[N+]=NCC1OC(n2cnc3c(NC(=O)Nc4ccccc4)ncnc32)C2OC(=O)CC12 (centres undefined),87.3%
5,O=C(NCCNC(=O)c1ccc(F)cc1)Nc1ccc(-n2cc(-c3ccncc3)c(-c3ccc(Cl)c(O)c3)n2)cc1,-14.1% (active)
6,COc1cc(NC(C)CCCN)c2nc(C)ccc2c1OC (centres undefined),-12.2% (active)
7,O=C(CCc1nnc2sc(Cc3ccccc3Cl)nn12)c1nc2ncccc2[nH]1,116%
8,O=S(=O)(NCCNc1nccc(-c2c(-c3cccc(O)c3)nc3occn23)n1)c1cccc(F)c1,76.6%
9,CCOC(=O)C#Cc1c(CC(=O)OCC)nnn1[C@H]1O[C@@H](CO)[C@@H]2OC(C)(C)O[C@@H]21,38%
